Inconclusive results are not listed. Where a call stands in place of a potency, no number is given. Calls of active or inactive are those of the source. Calls come from the whole dose curve; as a rule, active = well fitted inhibition curve with a large enough effect; inconclusive = small, poorly fitted or top-dose-only effect; inactive = flat fitted curve, though single readings scatter.
Assays:
Assay in all cases: qHTS profiling for inhibitors of Plasmodium falciparum proliferation (AID 504749); note: nearly all actives have a fitted effect of over 60% in size
Settings in all cases: P. falciparum in erythrocytes, SYBR Green DNA, 72 h; series mostly up to 28.7 µM
CP237 = tested on: CP237
In short: (§1)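 Each compound contacts P. falciparum-infected red blood cells for 72 h at 37 C; lysis buffer (Tris, EDTA, saponin, Triton X, SYBR Green I) is added and fluorescence measured next morning; values normalized to controls.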

CP238 = tested on: CP238
In short: as §1

CP247 = tested on: CP247
In short: as §1

CP250 = tested on: CP250
In short: as §1

CP252 = tested on: CP252
In short: as §1

CP256 = tested on: CP256
In short: as §1

CP260 = tested on: CP260
In short: as §1

CP262 = tested on: CP262
In short: as §1

CP265 = tested on: CP265
In short: as §1

CP268 = tested on: CP268
In short: as §1

CP269 = tested on: CP269
In short: as §1

CP286 = tested on: CP286
In short: as §1

CP291 = tested on: CP291
In short: as §1

CP297 = tested on: CP297
In short: as §1

CP305 = tested on: CP305
In short: as §1

CP315 = tested on: CP315
In short: as §1

CP325 = tested on: CP325
In short: as §1

CP329 = tested on: CP329
In short: as §1

CP335 = tested on: CP335
In short: as §1

CP266 = tested on: CP266
In short: as §1
Potency is the fitted concentration of half-maximal effect.

Row | Structure (SMILES) | Potency (CP237) | Potency (CP238) | Potency (CP247) | Potency (CP250) | Potency (CP252) | Potency (CP256) | Potency (CP260) | Potency (CP262) | Potency (CP265) | Potency (CP268) | Potency (CP269) | Potency (CP286) | Potency (CP291) | Potency (CP297) | Potency (CP305) | Potency (CP315) | Potency (CP325) | Potency (CP329) | Potency (CP335) | Potency (CP266)
1 | CCCCCCCCOc1ccc(C(=O)c2ccccc2)c(O)c1 | inactive | inactive | inactive | inactive | inactive | inactive | inactive | inactive | inactive | inactive | inactive | inactive | inactive | inactive | inactive | inactive | inactive | inactive | inactive | –
2 | O=C(O)c1ccc(S(=O)(=O)N(Cl)Cl)cc1 | inactive | inactive | inactive | inactive | inactive | inactive | inactive | – | inactive | inactive | inactive | inactive | inactive | inactive | inactive | inactive | inactive | inactive | inactive | inactive
3 | C/C=C/C=N/NC(=O)c1ccncc1 | inactive | inactive | inactive | inactive | inactive | inactive | inactive | inactive | inactive | inactive | inactive | inactive | inactive | – | inactive | inactive | inactive | inactive | inactive | inactive
4 | CCCCCCCCCCCCSCCOCCO | inactive | inactive | inactive | inactive | inactive | inactive | inactive | inactive | inactive | inactive | inactive | inactive | inactive | inactive | inactive | inactive | inactive | inactive | inactive | inactive
5 | Cc1c(-c2ccccc2)oc2c(C(=O)OCCN3CCCCC3)cccc2c1=O | inactive | inactive | inactive | inactive | inactive | inactive | inactive | inactive | inactive | inactive | inactive | inactive | inactive | inactive | inactive | inactive | inactive | inactive | inactive | inactive
6 | CC(=O)Nc1ccc(OC(=O)c2ccccc2OC(C)=O)cc1 | inactive | inactive | inactive | inactive | inactive | inactive | inactive | inactive | inactive | inactive | inactive | inactive | inactive | inactive | inactive | inactive | inactive | inactive | inactive | –
7 | NS(=O)(=O)c1cc(C(=O)O)cc(N2CCCC2)c1Oc1ccccc1 | inactive | inactive | inactive | inactive | inactive | inactive | inactive | inactive | inactive | inactive | inactive | inactive | inactive | inactive | inactive | inactive | inactive | inactive | inactive | –
8 | O=C1C(O)=C(O)C(=O)C(O)=C1O | inactive | inactive | inactive | inactive | inactive | inactive | inactive | inactive | inactive | inactive | inactive | – | inactive | – | inactive | inactive | inactive | inactive | inactive | inactive
9 | O=C1C(CCS(=O)c2ccccc2)C(=O)N(c2ccccc2)N1c1ccccc1 (stereo not drawn) | inactive | inactive | inactive | inactive | inactive | inactive | inactive | inactive | inactive | inactive | inactive | inactive | inactive | inactive | inactive | – | inactive | inactive | inactive | inactive
10 | O=C(O)CCNC(=O)c1ccccc1 | inactive | inactive | inactive | inactive | inactive | inactive | inactive | inactive | inactive | inactive | inactive | inactive | inactive | inactive | inactive | inactive | inactive | inactive | inactive | –
11 | Cc1ccc(O)c([C@H](CCN(C(C)C)C(C)C)c2ccccc2)c1 | 5.01 µM (active) | 4.47 µM (active) | 6.31 µM (active) | 11.2 µM (active) | 6.31 µM (active) | 7.94 µM (active) | 5.01 µM (active) | – | 7.08 µM (active) | 8.49 µM (active) | 7.57 µM (active) | 3.98 µM (active) | 9.53 µM (active) | – | 7.57 µM (active) | 16.9 µM (active) | 10.7 µM (active) | 13.5 µM (active) | 5.36 µM (active) | –
12 | CNCCc1ccccn1 | inactive | inactive | inactive | inactive | inactive | inactive | inactive | inactive | inactive | inactive | inactive | inactive | inactive | – | inactive | inactive | inactive | inactive | inactive | inactive
13 | CC(C)(C)NC[C@H](O)COc1cccc2c1CCCC2=O | inactive | inactive | inactive | inactive | inactive | inactive | inactive | inactive | inactive | inactive | inactive | inactive | inactive | inactive | inactive | – | inactive | inactive | inactive | inactive
14 | Cc1cc(-c2ccccc2)nnc1NCCN1CCOCC1 | inactive | inactive | inactive | inactive | inactive | inactive | inactive | inactive | inactive | inactive | inactive | inactive | – | inactive | inactive | inactive | – | inactive | inactive | –

Reference: PubChem BioAssay (NCATS)
